# Gli-Sufu block – Gli-Sufu pathway antagonists, primary screen, luciferase luminescence, Sufu-KO-LIGHT cells, uHTS; Sufu-KO-LIGHT fibroblasts, Gli luciferase reporter luminescence; inhibition, % at 5 µM; actives 0.74% (n = 340,000);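 active = inhibition above about 55%, limit read from the data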;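 note: 0% = DMSO-treated cells and 100% = wells with medium but no cells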
# Jurkat NFkB inh – inhibitors of induced NF-kB luciferase reporter, primary screen, TCR NF-kB activation inhibitor project, cell-based, luminescence, uHTS. Jurkat, PMA/ionomycin-induced NF-kB luciferase reporter. inhibition, % at 4 µM. actives 0.53% (n = 330,000). AID 435003, 2010; in the data active = inhibition above about 50%
# Cardio protect – cardioprotection against H2O2-induced cell death, primary screen, uHTS, H9c2 cells, ATPLite luminescence | H9c2 cardiomyocytes, H2O2 injury protection, 2 h | protection from H2O2 cell death, % at 20 µM | actives 0.63% (n = 360,000) | AID 588492, 2011;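 active = compounds giving at least 50% protection of heart cells from peroxide-induced death in the single-dose screen, raw or plate-pattern-corrected value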;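 note: 0% = DMSO wells with peroxide and 100% = DMSO wells without peroxide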
# TAG inh – inhibitors of triacylglycerol accumulation, primary screen, cell-based, uHTS, fluorescence, H9c2. H9c2 cells, Nile Red lipid (TAG) fluorescence; cells loaded with 200 µM oleic acid. actives 0.66% (n = 230,000). inhibition, % at 12.5 µM;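 active = pattern-corrected inhibition of lipid staining of at least 50% with the nuclear-stain viability signal not falling by more than 50%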;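 note: 0% = DMSO wells and 100% = triacsin C control wells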
# 697 NFkB inh – inhibitors of PMA/ionomycin-induced NF-kB reporter, 697 cells, primary screen, B-cell NF-kB inhibitor project, cell-based, luminescence, uHTS; actives 0.33% (n = 330,000); inhibition, % at 4 µM; 697 B-cell NF-kB luciferase reporter, 16 h; in the data active = inhibition above about 35%
# COUP-TFII inh – NR2F2 transcriptional activity inhibitors, primary screen, cell-based, luciferase reporter, HEK293T, luminescence; COUP transcription factor 2 (Homo sapiens), P24468; HEK293T NGFI-A luciferase reporter; inhibition, % at 8.6 µM; actives 0.7% (n = 370,000); AID 686940, 2013;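 active = inhibition above a per-plate cutoff, mean inhibition of test wells between control levels plus 3 SD, cut at about 38% in these data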;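 note: cells cotransfected with COUP-TFII expression vector driving the NGFI-A reporter; 0% = median of COUP-TF2 test wells and 100% = reporter-only cells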
# Target sequence (P24468 whole entry, looked up): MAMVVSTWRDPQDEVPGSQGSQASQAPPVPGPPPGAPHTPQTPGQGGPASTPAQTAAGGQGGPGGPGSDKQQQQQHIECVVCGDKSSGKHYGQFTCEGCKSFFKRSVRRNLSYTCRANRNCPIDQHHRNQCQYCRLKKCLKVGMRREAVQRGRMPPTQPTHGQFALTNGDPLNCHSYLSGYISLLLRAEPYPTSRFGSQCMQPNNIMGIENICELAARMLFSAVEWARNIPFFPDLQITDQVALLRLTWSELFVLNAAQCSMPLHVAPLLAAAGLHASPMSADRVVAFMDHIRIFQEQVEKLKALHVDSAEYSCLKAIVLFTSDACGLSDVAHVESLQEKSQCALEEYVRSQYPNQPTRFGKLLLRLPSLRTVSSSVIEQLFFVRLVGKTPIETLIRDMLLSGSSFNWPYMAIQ
# VP16 Luc counter – Gal4-VP16 luciferase reporter inhibitors, counter-screen for COUP-TFII antagonist project, cell-based, luminescence, HEK293; AID 687007, 2013; shares compounds with COUP-TFII inh; actives 25% (n = 2,500); inhibition, % at 8.5 µM; in the data active = inhibition above about 13%
# COUP-TFII conf – NR2F2 transcriptional activity inhibitors, confirmation, cell-based, luciferase reporter, HEK293, triplicate; shares compounds with COUP-TFII inh; HEK293 NGFI-A luciferase reporter, luminescence; inhibition, % at 8.5 µM; actives 45% (n = 2,500);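 active = mean inhibition over three repeats above a set limit taken from the earlier primary screen, cut at about 38% in these data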;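 note: 100% = cells given the luciferase reporter alone without the COUP-TF2 vector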
# An asterisk follows results filed as active; x = no result given. Shown are actives, neighbours in structure and some others; about 2.6% of the full set was active somewhere.
SMILES,Gli-Sufu block,Jurkat NFkB inh,Cardio protect,TAG inh,697 NFkB inh,COUP-TFII inh,VP16 Luc counter,COUP-TFII conf
O=C1C(N2CCOCC2)=C(n2nnc3ccccc32)C(=O)c2ccccc21,-13,43,-21,153,2,39*,19*,31
CN(c1ccc(C(=O)Nc2ccc(S(=O)(=O)N3CCCC3)cc2)cc1)S(C)(=O)=O,-2,22,6,x,-40,47*,-3,11
Cc1cc(C)n(-c2ccc(C(=O)Nc3ccc(C)c(S(=O)(=O)N(C)C)c3)cc2)n1,6,21,-12,x,-22,48*,-4,24
COC(=O)C1=C(C)N(Cc2ccccc2C(F)(F)F)C(=NCc2ccc(OC)cc2)NC1c1ccccc1C(F)(F)F (stereo not drawn),x,x,x,x,x,15,x,x
Cc1ccc(-c2cc(C(=O)NN=Cc3sccc3C)[nH]n2)cc1C,x,x,x,x,x,5,x,x
Cc1ccccc1C(=O)N/N=C/c1ccc([N+](=O)[O-])s1,40,19,-6,x,22,57*,55*,44*
CCOC(=O)N1CCC(Nc2ncnc3c2cnn3-c2ccc(C)cc2C)CC1,4,18,-8,-6,5,59*,3,43*
COc1ccc(C2=Nn3c(nnc3-c3ccccc3F)SC2)cc1OC1CCOC1 (stereo not drawn),13,-19,2,x,-14,-91,x,x
Cc1c(C(=O)NCc2ccc(Cl)c(Cl)c2)sc(=O)n1Cc1ccc(C(=O)N(C)C)cc1,x,x,-9,1,x,50*,1,4
O=C(c1cc(-c2ccccc2)nc2ccccc12)N1CCN(c2ccccn2)CC1,0,-4,-1,-1,-42,-7,x,x
O=C(Nc1ccc(Cc2ccncc2)cc1)c1ccc(S(=O)(=O)N2CCOCC2)cc1,21,31,-12,-44,-32,41*,3,28
CCOC(=O)N1CCN(C(=O)C[C@H]2C[C@@]3(C(=O)OC)C(=C[C@H](COCc4ccccc4)O[C@@H]3C)N(CCC3=CCCCC3)C2=O)CC1,x,x,x,x,x,20,x,x
CC(=O)Nc1ccc(-c2csc(Nc3cc(C)ccn3)n2)cc1,-49,-16,-12,1,-48,53*,-79,-28
CC(OC(=O)Cc1n[nH]c(=O)c2ccccc12)C(=O)Nc1ccc(S(N)(=O)=O)cc1 (stereo not drawn),-9,2,48,10,-1,12,x,x
CC1CCCC(C)N1C(=O)CSc1nc(N)c(-c2ccccc2)c(=O)[nH]1 (stereo not drawn),2,14,4,x,2,-23,x,x
CCN(CC)S(=O)(=O)c1ccc(NC(=O)c2ccc(OCC3CCCO3)cc2)cc1 (stereo not drawn),1,36,-16,21,-11,61*,9,49*
c1ccc(OCCSc2nnnn2-c2ccccc2)cc1,0,-126,-16,x,-178,-18,x,x
Cc1ccc2[nH]c(C)c(/C=C/c3cc[n+](C)cc3)c2c1,20,41,-12,x,-17,41*,5,20
COc1ccc(Cl)cc1-c1cc(C(=O)Nc2ccc(C)c(NS(C)(=O)=O)c2)[nH]n1,x,x,28,-9,x,38*,-10,-4
Cc1ccc(NC(=O)CNc2ccc(Cl)c(Cl)c2)cc1S(=O)(=O)N(C)C,-5,26,-16,x,-21,54*,-5,40*
O=C(CC1CS(=O)(=O)CC1CC(=O)Nc1ccc2c(c1)OCCO2)Nc1ccc2c(c1)OCCO2 (stereo not drawn),42,-51,-3,-2,-85,69*,-7,30
Cc1cc(Br)ccc1NC(=O)CN(C)C(=O)C1CCN(c2ncnc3sc(C)c(C)c23)CC1,29,x,1,-54,x,47*,10,37
CCC(C)Nc1nc(C)nc2c1nnn2Cc1ccccc1 (stereo not drawn),x,x,x,x,x,-1,x,x
Cc1cc2nc(-c3ccc(SCC(=O)NC(C)C)nc3)[nH]c2cc1C,x,-70,x,x,-44,x,x,x
O=S(=O)(c1ccc(CN2CCOCCOCCN(Cc3ccc(S(=O)(=O)C(F)(F)F)cc3)CCOCC2)cc1)C(F)(F)F,x,x,x,x,x,62*,7,19
SMILES,Gli-Sufu block,Jurkat NFkB inh,Cardio protect,TAG inh,697 NFkB inh,COUP-TFII inh,VP16 Luc counter,COUP-TFII conf
CCCCCCCC/C=C\CCCCCCCC(=O)NCCc1ccc(O)c(O)c1,57*,22,67*,130,-80,59*,0,11
CCn1ncc(C2=NOC(C(=O)Nc3ccc(C)cc3)C2)c1C (stereo not drawn),6,-2,-15,15,-41,13,x,x
CC(C)(C)c1ccc(-c2nnc(SCC(=O)Nc3cccc4ccccc34)n2Cc2ccco2)cc1,x,x,x,x,x,38*,4,11
Cc1cc(C)n(-c2ccc(C(=O)Nc3cccc(S(=O)(=O)N(C)C)c3)cc2)n1,32,23,-13,-23,-32,43*,14*,39*
COc1ccc(/C=C/C(=O)NCC(=O)N/N=C/c2cc(Br)ccc2OCc2ccccc2)cc1,0,-11,-6,-10,-2,18,x,x
Cc1ccc(NC(=O)c2cc(-c3cc(Cl)ccc3C)n[nH]2)cc1NS(C)(=O)=O,x,x,-3,14,x,50*,-6,41*
CC[C@]12c3[nH]c4ccc(Cl)cc4c3CCN1C(=O)[C@@H](CC(=O)NCc1ccc(OC)c(OC)c1)C[C@@H]2C(=O)N1CCN(C(=O)C2CC2)CC1,2,x,-8,18,16,9,x,x
COc1ccc(OC)c(CN2C(=O)CSCCC2(C)c2nnnn2C2CCCC2)c1 (stereo not drawn),x,x,x,x,x,1,x,x
c1ccc(-c2ccc(C3=Nn4c(nnc4-c4ccccn4)SC3)cc2)cc1,x,x,x,x,x,5,x,x
NC(=O)c1ccccc1N=Cc1cccnc1,6,-3,47,2,16,6,x,x
O=C(Cc1ccccc1)Nc1ccc2c(c1)OC1(CCCC1)O2,-75,-72,-8,5,-92,-64,x,x
COc1cccc(N2CCN(C(=O)c3ccc(CSc4nc5ccncc5[nH]4)cc3)CC2)c1,7,3,-34,-23,-16,42*,2,16
FCCCOc1ccc(-c2nccc(-c3ccccn3)n2)cc1,-13,-4,-2,x,-8,8,x,x
Cc1ccc(-c2csc(=Nc3cccnc3)n2CCCn2ccnc2)cc1C,46,30,-16,-19,-96,55*,18*,45*
O=C(NCCCN1CCOCC1)c1cc(-c2ccc(Cl)c(Cl)c2)on1,-5,3,-1,x,7,2,x,x

# Screening results deposited in PubChem by several laboratories.
